Data: PubChem BioAssay (Tox21)
Activity calls are given as the source filed them. The call rests on the fitted dose curve; in most records, active means well fitted curve in the direction sought with a large enough effect in the repeat runs; inconclusive means weak or mixed curves; inactive means flat fitted curve, though single readings scatter.

Assay: qHTS assay to test for compound auto fluorescence at 460 nm (blue) in HepG2 cells (AID 720687)
Conditions: autofluorescence 405/460 nm, 1 h; series mostly up to 91.3 µM; fluorescence, % of fluorescent control: at the top concentration
Text: U.S. Tox21 Program National Center for Advancing Translational Sciences [NCATS] NIH Chemical Genomics Center [NCGC] U.S. Environmental Protection Agency [EPA] National Institutes of Environmental Health Sciences [NIEHS] National Toxicology Program [NTP] U.S. Food and Drug Administration [FDA] Tox21 Assay Overview: Compound auto fluorescence often interferes with screening of the compound library against various biological targets and signaling pathways. Some of these compounds may have fluorophoric properties. Such properties may interfere with the assay outputs resulting in false positives and/or negatives. To decrease such complications and ensure the compound activities are relevant in terms of biological response, the Tox21 10K compound library was screened for auto fluorescence. From the fluorophores used as reporter signals in our screening assays, the auto fluorescence equivalencies of compounds against three fluorophores have been evaluated: Triamterene, Fluorescein and Rose Bengal sodium for blue, green and red fluorescence, respectively. The fluorescence intensities were measured using Excitation/Emission wavelengths at 405/460nm, 485/535nm and 540/590nm for blue, green and red labels, respectively. This assay includes the blue fluorescence data.
Tox21 Assay Protocol Summary: 2,000 HepG2 cells in 5 uL of culture medium (MEM containing 10% FBS) per well were dispensed into black wall/clear bottom 1536-well plates using a Multidrop Combi Dispenser (ThermoFisher Scientific, Waltham, MA). The assay plates were incubated overnight at 37 C to allow cell attachment to the well bottom, followed by the transfer of 23 nL compound or DMSO vehicle by a pintool work station (Kalypsys , San Diego, CA). After the assay plates were incubated for 1 hr at 37 C and 5% CO2, fluorescence intensities in the assay plates were measured by an Envision (PerkinElmer, Shelton, CT) plate reader using three labels for measuring blue, green and red fluorescence at […] 460, 535 and 590 nm respectively.
On the % scale 0 is the no-effect control and ±100 the full control effect.

Row | SMILES | fluorescence, % of fluorescent control | outcome
1 | CN(C)c1ccc(CCO)cc1 | -0.0887% (inactive) | 
2 | CCCCCCCCCc1ccc(OCCOCCO)cc1 |  | inactive
3 | CCCCCCCCO[C@@H]1O[C@H](CO)[C@@H](O)[C@H](O)[C@H]1O | -0.0982% (inactive) | 
4 | NCC(=O)CCC(=O)O | -0.0467% [at 46 µM] (inactive) | 
5 | Nc1cc(C(=O)O)c(O)c(S(=O)(=O)O)c1 | 5.49% (inactive) | 
6 | Cc1ccc(N=Nc2c(O)c(C(=O)O)cc3ccccc23)c(S(=O)(=O)O)c1 | -0.0331% [at 46 µM] (inactive) | 
7 | COc1ccnc(CS(=O)c2nc3ccc(OC(F)F)cc3[nH]2)c1OC (stereo not given) | 0.203% [at 46 µM] (inactive) | 
8 | Cc1oc(-c2ccccc2)nc1CCOc1cccc2c1ccn2CCC(=O)O | 0.243% (inactive) | 
9 | C#C[C@]1(O)CC[C@H]2[C@@H]3CCc4cc(OC5CCCC5)ccc4[C@H]3CC[C@@]21C | 0.0099% [at 46 µM] (inactive) | 
10 | C#Cc1cccc(Nc2ncnc3cc(OCCOC)c(OCCOC)cc23)c1 | -0.0018% [at 46 µM] (inactive) | 
11 | O=[N+]([O-])c1cccc(S(=O)(=O)O)c1 | -0.133% [at 95.7 µM] (inactive) | 
12 | O=CC1CC=CCC1 (stereo not given) | -0.0314% (inactive) | 
13 | CCOC(=O)C1=C[C@]2(CC)CCCN3CCc4c(n1c1ccccc41)[C@@H]32 |  | inactive
14 | O=S(c1cc(Cl)cc(Cl)c1O)c1cc(Cl)cc(Cl)c1O | -0.0883% [at 46 µM] (inactive) | 
15 | O=C(CS)Nc1ccccc1 | 0.0379% [at 46 µM] (inactive) | 
16 | O=C1CCC(=O)O1 | 0.179% (inactive) | 
17 | CCC(Cl)CCC(Cl)C(Cl)CC(Cl)C(Cl)C(Cl)CCl (stereo not given) | 0.0049% (inactive) | 
18 | CNC(=O)CN(CCN(CCN(CC(=O)[O-])CC(=O)NC)CC(=O)[O-])CC(=O)[O-].O.[Gd+3] |  | inactive
19 | O=C(O)c1nc(Cl)c(Cl)c(Cl)c1Cl | -0.231% (inactive) | 
20 | CC1=CC[C@H](C(C)C)C=C1 | 0.0004% (inactive) | 

Row | SMILES | fluorescence, % of fluorescent control | outcome
21 | CCCCC(CC)COC(=O)CCCCCCCCC(=O)OCC(CC)CCCC (stereo not given) | 0.0062% (inactive) | 
22 | CN(C)C(=O)NC1(c2ccccc2)CCN(CC[C@@]2(c3ccc(F)c(F)c3)CN(C(=O)c3ccccc3)CCO2)CC1 | -0.161% (inactive) | 
23 | CN1C[C@H]2c3ccccc3Oc3ccc(Cl)cc3[C@@H]2C1 | 0.0477% [at 46 µM] (inactive) | 
24 | CC(=O)c1ccc2c(c1)N(CCCN1CCC(CCO)CC1)c1ccccc1S2 | -0.011% [at 18.6 µM] (inactive) | 
25 | CCO[Si](CCCCl)(OCC)OCC | 0.0908% (inactive) | 
26 | NCCCN1CCOCC1 | 0.244% (inactive) | 
27 | CCOC(=O)Cc1cccc2ccccc12 | -0.0598% (inactive) | 
28 | CN(C)CCCN1c2ccccc2Sc2ccccc21 | -0.0716% [at 18.6 µM] (inactive) | 
29 | CC1CCC(=O)C1=O (stereo not given) | 0.0388% [at 95.7 µM] (inactive) | 
30 | O=C(O)c1ccccc1Cl | -0.0653% (inactive) | 
31 | C[C@@H]1C[C@H]2O[C@@]3(O[C@@H]2C(C)(C)O)[C@H](O)[C@@]2(C)[C@@H]4CC[C@H]5C(C)(C)[C@@H](O[C@@H]6OC[C@@H](O)[C@H](O)[C@H]6O)CC[C@@]56C[C@@]46CC[C@]2(C)[C@@H]13 | -0.095% (inactive) | 
32 | CC[N+](C)(CC)CCOC(=O)C(O)(c1ccccc1)C1CCCCC1 (stereo not given) | -0.043% [at 46 µM] (inactive) | 
33 | CNCCCCOc1ccccc1Cc1ccccc1 | 0.154% [at 46 µM] (inactive) | 
34 | COC(C)OC | -0.0566% (inactive) | 
35 | CC(C)C[C@H]1C(=O)N2CCC[C@H]2[C@]2(O)O[C@](NC(=O)[C@@H]3C=C4c5cccc6[nH]c(Br)c(c56)C[C@H]4N(C)C3)(C(C)C)C(=O)N12 |  | inactive
36 | CCCCCCCCCCO[C@@H]1O[C@H](CO)[C@@H](O)[C@H](O)[C@H]1O | -0.0842% (inactive) | 
37 | CC(=O)NO | -0.245% [at 46 µM] (inactive) | 
38 | COc1ccc(C(=O)c2ccc(OC)cc2O)c(O)c1 | 0.182% (inactive) | 
39 | CCOc1ccc(N)c([N+](=O)[O-])c1 | -0.493% (inactive) | 
40 | C=C(C)C(=O)OCC | 0.108% [at 95.7 µM] (inactive) | 
